Results: ChEMBL document CHEMBL4513136, “CO-ADD screening of CSIC (Spain) compounds”
Entries with a potency or affinity are not part of this list.

These molecules were tested on Staphylococcus aureus. Conditions: Concentration 32 ug.mL-1; ASSAY_TEST Inhibition of Bacterial Growth; detection method Absorption (OD600); MEDIA CAMHB; plate type 384well; NBS; CORNING #3640; time 18 hr.

SMILES	Inhibition [%]
O=C(Cc1cc(O)ccc1O)Nc1ccc(O)cc1	29.77
COc1ccc(OC)c(C(=O)/C=C/c2c[nH]c3ccc(OC)cc23)c1	20.69
O=C(/C=C/c1ccccc1O)c1cc(O)c(O)cc1O	26.82
COc1ccccc1/C=C/C(=O)c1cc(OC)c(OC)cc1OC	26.72
COc1ccc(OC)c(C(=O)CCc2ccccc2O)c1	15.3
O=C(CCc1ccc(O)cc1O)c1cc(O)ccc1O	23.73
Oc1ccc(O)c(-c2cn(-c3ccc(O)c(O)c3)nn2)c1	34.68
CC1C(=O)N(Cc2ccc(OCCN3CCOCC3)cc2)C1(Cc1ccccc1)C(=O)O (configuration not stated)	11.78
COc1ccc(OC)c(CC(=O)Nc2ccc(OC)cc2OC)c1	26.56
COc1ccc(OC)c(-c2cn(-c3ccc(OC)c(OC)c3)nn2)c1	-11.96
COc1ccc(C(=O)/C=C/c2ccc(OC)cc2OC)cc1	6.51
COc1ccc(NC(=O)Cc2cc(OC)ccc2OC)cc1	31.14
COC(=O)c1c(C(Cc2ccccc2)NC(=O)OCc2ccccc2)[nH]c2ccccc12 (configuration not stated)	22.9
COC(=O)C1(Cc2ccc(OCc3c(Cl)cccc3Cl)cc2)C(C)C(=O)N1Cc1ccc(OC)cc1 (configuration not stated)	19.17
COc1ccc(OC)c(C(=O)CCc2ccc(O)cc2)c1	16.63
COc1ccc(CN2C(=O)C(C)C2(Cc2cn(C(=O)OC(C)(C)C)c3ccccc23)C(=O)OC(C)(C)C)cc1 (configuration not stated)	27.02
COc1ccc(OC)c(C(=O)/C=C/c2ccccc2O)c1	11.52
